# Results published in the supplement of paper PMC8728848.
# The entries come from a sample that favours the strongest signals as a whole.
# B1: Gal 3 (Homo sapiens), P17931 (protein)
# chain: MADNFSLHDALSGSGNPNPQGWPGAWGNQPAGAGGYPGASYPGAYPGQAPPGAYPGQAPPGAYHGAPGAYPGAPAPGVYPGPPSGPGAYPSSGQPSAPGAYPATGPYGAPAGPLIVPYNLPLPGGVVPRMLITILGTVKPNANRIQLDFQRGNDVAFHFNPRFNENNRRVIVCNTKLDNNWGREERQSVFPFESGKPFKIQVLVEPDHFKVAVNDAHLLQYNHRVKKLNEISKLGISGDIDLTSASYTMI
# Legend:
# Test in all cases: glycan array binding signal (z-score within array); higher = stronger binding
# Settings in all cases: glycan notation: IUPAC condensed, linker removed; mutation: A146Q
# [1] = molecular target: Fuc(a1-2)Gal(b1-4)GlcNAc
# In short: (§1)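 Negative Z-scores can be read as non-binding. The Z-score is calculated within each array and then averaged across arrays of one protein sequence at different concentrations or buffers and across linkers. Arrays, 3228 in all, were curated from the Consortium for Functional Glycomics database and kept only where the protein sequence was available.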
# [2] = molecular target: Fuc(a1-2)[Gal(a1-3)]Gal(b1-3)GlcNAc
# In short: as §1
# [3] = molecular target: Fuc(a1-2)[Gal(a1-3)]Gal(b1-3)GlcNAc(b1-2)Man(a1-3)[Fuc(a1-2)[Gal(a1-3)]Gal(b1-3)GlcNAc(b1-2)Man(a1-6)]Man(b1-4)GlcNAc(b1-4)GlcNAc
# In short: as §1
# [4] = molecular target: Fuc(a1-2)[Gal(a1-3)]Gal(b1-4)Glc
# In short: as §1
# [5] = molecular target: Fuc(a1-2)[Gal(a1-3)]Gal(b1-4)GlcNAc
# In short: as §1
# [6] = molecular target: Fuc(a1-2)[Gal(a1-3)]Gal(b1-4)GlcNAc(b1-2)Man(a1-3)[Fuc(a1-2)[Gal(a1-3)]Gal(b1-4)GlcNAc(b1-2)Man(a1-6)]Man(b1-4)GlcNAc(b1-4)GlcNAc
# In short: as §1
# [7] = molecular target: Fuc(a1-2)[GalNAc(a1-3)]Gal(b1-3)GalNAc(a1-3)[Fuc(a1-2)]Gal(b1-4)GlcNAc
# In short: as §1
# [8] = molecular target: Fuc(a1-4)GlcNAc
# In short: as §1
# [9] = molecular target: Gal(a1-3)Gal(b1-3)GlcNAc
# In short: as §1
# [10] = molecular target: Gal(a1-6)Glc
# In short: as §1
# [11] = molecular target: Gal(b1-3)Gal(b1-4)GlcNAc(b1-2)Man(a1-3)[Gal(b1-3)Gal(b1-4)GlcNAc(b1-2)Man(a1-6)]Man(b1-4)GlcNAc(b1-4)GlcNAc
# In short: as §1
# [12] = molecular target: Gal(b1-4)GlcNAc
# In short: as §1
# [13] = molecular target: Gal(b1-4)GlcNAc(b1-2)Man(a1-3)Man(b1-4)GlcNAc(b1-4)GlcNAc
# In short: as §1
# [14] = molecular target: Gal(b1-4)GlcNAc(b1-2)Man(a1-3)[Man(a1-6)]Man(b1-4)GlcNAc(b1-4)GlcNAc
# In short: as §1
# [15] = molecular target: Gal(b1-4)GlcNAc(b1-3)Gal(b1-4)GlcNAc(b1-3)Gal(b1-4)GlcNAc
# In short: as §1
# [16] = molecular target: Gal(b1-4)GlcNAc(b1-3)GalNAc
# In short: as §1
# [17] = molecular target: Gal(b1-4)GlcNAc(b1-3)[GlcNAc(b1-6)]Gal(b1-4)GlcNAc
# In short: as §1
# [18] = molecular target: Gal3S(b1-4)GlcNAc6S
# In short: as §1
# [19] = molecular target: Gal6S(b1-4)GlcNAc6S
# In short: as §1
# [20] = molecular target: GlcNAc(a1-4)Gal(b1-4)GlcNAc(b1-3)Gal(b1-4)GlcNAc(b1-3)Gal(b1-4)GlcNAc
# In short: as §1
# [21] = molecular target: GlcNAc(b1-4)GlcNAc
# In short: as §1
# [22] = molecular target: Kdn(a2-3)Gal(b1-4)[Fuc(a1-3)]GlcNAc
# In short: as §1
# [23] = molecular target: Man(a1-2)Man(a1-2)Man(a1-3)Man
# In short: as §1
# [24] = molecular target: Man(a1-2)Man(a1-2)Man(a1-6)[Man(a1-3)]Man
# In short: as §1
# [25] = molecular target: Man(a1-2)Man(a1-3)Man
# In short: as §1
# [26] = molecular target: Man(a1-2)Man(a1-3)[Man(a1-2)Man(a1-6)]Man(a1-6)[Man(a1-2)Man(a1-2)Man(a1-3)]Man(b1-4)GlcNAc(b1-4)GlcNAc
# In short: as §1
# [27] = molecular target: Neu5Ac(a2-3)Gal(b1-3)[Fuc(a1-4)]GlcNAc(b1-3)Gal(b1-4)[Fuc(a1-3)]GlcNAc
# In short: as §1
# [28] = molecular target: Neu5Ac(a2-3)Gal(b1-4)[Fuc(a1-3)]GlcNAc6S
# In short: as §1
# [29] = molecular target: Neu5Ac(a2-6)Gal(b1-4)GlcNAc(b1-2)Man(a1-6)[Man(a1-3)]Man(b1-4)GlcNAc(b1-4)GlcNAc
# In short: as §1
# [30] = molecular target: Neu5Ac(a2-6)Gal(b1-4)GlcNAc(b1-3)Gal(b1-4)GlcNAc(b1-3)Gal(b1-4)GlcNAc
# In short: as §1
binder,measurement,setting,value
B1,glycan array binding signal (z-score),[1],0.166
same,glycan array binding signal (z-score),[2],3.36
same,glycan array binding signal (z-score),[3],9.93
same,glycan array binding signal (z-score),[4],2.81
same,glycan array binding signal (z-score),[5],3.94
same,glycan array binding signal (z-score),[6],10.3
same,glycan array binding signal (z-score),[7],-0.199
same,glycan array binding signal (z-score),[8],-0.12
same,glycan array binding signal (z-score),[9],-0.087
same,glycan array binding signal (z-score),[10],-0.188
same,glycan array binding signal (z-score),[11],10.2
same,glycan array binding signal (z-score),[12],-0.196
same,glycan array binding signal (z-score),[13],-0.083
same,glycan array binding signal (z-score),[14],-0.181
same,glycan array binding signal (z-score),[15],3.5
same,glycan array binding signal (z-score),[16],-0.187
same,glycan array binding signal (z-score),[17],0.13
same,glycan array binding signal (z-score),[18],0.851
same,glycan array binding signal (z-score),[19],-0.192
same,glycan array binding signal (z-score),[20],2.23
same,glycan array binding signal (z-score),[21],-0.132
same,glycan array binding signal (z-score),[22],-0.201
same,glycan array binding signal (z-score),[23],-0.186
same,glycan array binding signal (z-score),[24],-0.177
same,glycan array binding signal (z-score),[25],-0.199
same,glycan array binding signal (z-score),[26],-0.15
same,glycan array binding signal (z-score),[27],-0.2
same,glycan array binding signal (z-score),[28],-0.188
same,glycan array binding signal (z-score),[29],-0.197
same,glycan array binding signal (z-score),[30],1.65
